From PubChem BioAssay
ssDAF12 agonist: S. stercoralis DAF-12 activation, primary screen. activation, % at 6.8 µM. hit rate 1% among 370,000. HEK293 ssDAF-12/GRIP1 lit1-tk-luc reporter, luminescence; % of 3 µM dafachronic acid response;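 active means activation above the mean over all tested compounds plus 3 SD, cut at about 0.9% in these data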;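 further: 0% = DMSO-only wells and 100% = 3 µM delta7-dafachronic acid wells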
DAX1 inh-1: inhibitors of DAX1 repression of SF-1 activated StAR promoter. HEK293T StAR-luciferase reporter, SF-1/DAX-1 repression relief. AID 652010. hit rate 1.1% among 370,000. inhibition, % at 6.8 µM;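 active means inhibition above the mean over all tested compounds plus 3 SD, cut at about 3.6% in these data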;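 further: 0% = DAX-1 cells with DMSO and 100% = cells lacking DAX-1 with DMSO; higher inhibition means more luminescence from relief of DAX-1 repression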
hcDAF12 agonist: activates DAF-12 receptor from parasite H. contortus; HEK293 hcDAF-12 lit1-tk-luc reporter, luminescence; 0% DMSO, 100% Δ7-dafachronic acid; hit rate 1.4% among 370,000; activation, % at 6.8 µM;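 active means activation above the mean of all tested compounds plus 3 SD, cut at about 5.5% in these data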;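 further: 100% = response to 3 µM Δ7-dafachronic acid high control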
Wee1 stabilizer: human Wee1 degradation inhibition, primary screen; P30291; AID 1321; reporter increase, % at 5 µM; HeLa Luc-Wee1K328M stability, luciferase luminescence; 100% = proteasome inhibitor MG132 effect; hit rate 1.2% among 220,000;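 active means activation above the mean of all tested compounds plus 3 SD, set per screening run, cut at about 8.8% in these data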;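 further: cells exposed to compound for 20 h before luminescence read; 0% = DMSO alone and 100% = MG132 at 30 µM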
DAX1 inh-2: inhibits human nuclear receptor DAX1 | hit rate 0.99% among 340,000 | AID 504766 | P51843 | HEK293 Gal4-DAX1 luciferase reporter, luminescence | inhibition, % at 6.75 µM;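 active means inhibition above the mean over all tested compounds plus 3 SD, cut at about 4.2% in these data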;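 further: 0% = DAX1-transfected cells with DMSO and 100% = empty-vector control cells with DMSO; inhibition shows as a rise in luminescence from relieved DAX1 repression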
Target sequence (P51843 207-470 limits assumed): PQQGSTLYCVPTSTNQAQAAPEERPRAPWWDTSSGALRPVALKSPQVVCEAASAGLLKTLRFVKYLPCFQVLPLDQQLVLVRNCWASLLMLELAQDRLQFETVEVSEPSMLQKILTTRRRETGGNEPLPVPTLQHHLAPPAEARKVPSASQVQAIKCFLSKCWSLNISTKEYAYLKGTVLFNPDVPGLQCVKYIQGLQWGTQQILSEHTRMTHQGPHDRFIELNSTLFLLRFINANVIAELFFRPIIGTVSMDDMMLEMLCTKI
hgDAF12 agonist: activates the H. glycines DAF-12 receptor ligand-binding domain; HEK293 GAL4-hgDAF12 UAS-luciferase reporter, agonist luminescence; normalized to butyrate control; activation, % at 6.8 µM; hit rate 1.8% among 370,000;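 active means activation above a cutoff set at the mean of all screened compounds plus 3 SD, cut at about 10% in these data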;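 further: 0% = DMSO wells and 100% = sodium butyrate wells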
Wee1 stab conf: human Wee1 degradation inhibition, confirmation; shares compounds with Wee1 stabilizer; activation, % at 5 µM; HeLa Luc-Wee1K328M degradation, luminescence; vehicle 0%, proteasome-blocked wells 100%; hit rate 4% among 1,100; AID 1410; in the data active means activation above about 8.9%
* hit, by the source's call; · = not tested or not shown. A selection: hits, their analogues and other compounds. The true share with any hit is near 4.6%.

SMILES | ssDAF12 agonist | DAX1 inh-1 | hcDAF12 agonist | Wee1 stabilizer | DAX1 inh-2 | hgDAF12 agonist | Wee1 stab conf
CCC(C)NCCOc1ccc(C)cc1[N+](=O)[O-] (configuration not stated) | -1.5 | -0.5 | -0.4 | 25.1* | 0.5 | -2.0 | 0.4
O=C(N/N=C1/CC(c2ccccc2)Oc2ccccc21)C1CC1 (configuration not stated) | -1.3 | -0.3 | -2.3 | 2.6 | 3.1 | 1.5 | ·
NS(=O)(=O)c1cccc(NC(=O)CSc2nc3ccc(Cl)cc3[nH]2)c1 | -1.8 | 0.1 | 0.5 | 11.8* | 0.6 | -0.9 | -3.3
O=C/C=C/c1c(-c2ccccc2)cc2oc3ccccc3cc1-2 | -0.6 | 0.1 | 5.2 | · | -0.8 | -1.3 | ·
O=C(CCC1CCCC1)N1CCC(N2CCCCCC2)CC1 | -1.2 | -0.2 | -0.8 | 11.9* | 2.5 | -1.9 | 3.0
N/C(=N\O)C1COc2ccccc2O1 (configuration not stated) | -1.2 | -0.6 | 1.0 | 2.2 | -0.1 | 0.6 | ·
COc1ccccc1CC(=O)Nc1ccc(-c2noc(COc3cccc(C)c3C)n2)cc1 | -2.0 | -0.8 | -0.7 | 11.1* | 0.2 | 0.7 | 5.5
COc1cc(OC)nc(Nc2nc(C(N)Cc3ccc(F)cc3)cs2)n1 (configuration not stated) | -1.2 | -0.8 | 0.2 | · | · | -1.7 | ·
Cc1cccc(C)c1NC(=O)NCCCN1CCN(c2ccccc2)CC1 | -2.1 | -0.1 | 0.3 | 11.5* | 1.1 | 0.1 | -1.8
CN(C)N(C(=O)c1cc(-c2cccs2)nn1-c1ccccc1)C1CCS(=O)(=O)C1 (configuration not stated) | -1.1 | -0.2 | -0.8 | · | 0.6 | 0.8 | ·
Clc1cccc(NCc2ccccc2)n1 | -1.3 | -1.1 | 0.2 | 26.9* | 4.9* | 4.1 | -0.6
O=C(CSc1nnc(NC(=O)c2ccco2)s1)NCc1ccc2c(c1)OCO2 | -1.2 | -1.0 | -2.1 | 0.6 | 0.6 | -1.8 | ·
Cc1cc2c(c(=O)o1)[C@@]1(C(=O)N(C)c3ccccc31)C1=C(CCCC1=O)O2 | -0.7 | -0.1 | -0.2 | · | · | -1.4 | ·
Nc1ccc(C#Cc2ccccc2)cc1 | -2.0 | -1.0 | -2.0 | 1.5 | 1.2 | -0.8 | ·
Nc1[nH]c(N=NC(=O)c2ccccc2O)c2ccccc12 | -0.7 | 3.1 | 1.9 | 14.2* | 1.9 | 12.5* | 2.3
COP(=O)(O)C(COCCC(CC(C)C)NC(=O)OCc1ccccc1[N+](=O)[O-])NC(=O)OCc1ccccc1 (configuration not stated) | -2.0 | · | -0.2 | · | · | 5.9 | ·
O=C(Nc1ccccc1)c1ccc(CN2CCc3ccccc3C2)cc1 | -1.2 | -2.4 | -3.8 | -0.6 | -2.5 | -0.9 | ·
CCOC(=O)c1c(CSc2ccccc2)n(C)c2cc(Br)c(OCC(O)CNC(CO)(CO)CO)cc12 (configuration not stated) | -2.0 | 0.3 | -1.3 | 11.5* | -1.3 | 0.0 | 3.5
CC(=O)Nc1cccc(-c2cn3ccccc3n2)c1 | 0.1 | 0.8 | 0.5 | 11.3* | 0.7 | 3.8 | -2.0
O=[N+]([O-])c1ccc(COc2cccc(CNc3ccc(F)cc3)c2)cc1 | -1.0 | -1.5 | 0.7 | 14.6* | -1.2 | 4.7 | 0.1
O=C(/C=C/c1ccc(Br)cc1)c1ccc(NC2=NCCCS2)cc1 | -1.5 | -2.7 | -1.3 | 12.2* | -1.8 | 5.6 | 6.5
Cc1ccc(C(=O)Nc2nc(-c3ccccn3)cs2)cc1S(=O)(=O)N1CCOCC1 | -1.5 | -4.2 | -2.1 | · | -1.3 | -8.5 | ·
COc1cc(/C=N/NC(=O)c2ccc(CSc3nncn3C)cc2)cc(OC)c1O | -1.4 | -0.2 | -0.5 | 11.4* | 0.7 | 0.9 | -2.5
CC(=O)c1c(C)[nH]c(C(=O)Nc2cccnc2)c1C | -1.3 | -0.2 | -1.4 | 3.5 | 1.7 | 2.8 | ·
CCOC(=O)[C@]12CCC=C1N(Cc1ccco1)C(=O)[C@H](CC(=O)NCCc1ccccc1OC)C2 | -0.9 | 0.2 | -0.5 | · | · | 2.2 | ·
SMILES | ssDAF12 agonist | DAX1 inh-1 | hcDAF12 agonist | Wee1 stabilizer | DAX1 inh-2 | hgDAF12 agonist | Wee1 stab conf
CN(C)c1ccc(C(CNS(=O)(=O)c2ccc(F)c(F)c2)c2c[nH]c3ccccc23)cc1 (configuration not stated) | -0.5 | 0.5 | 1.1 | 11.5* | -0.5 | 1.4 | 0.4
O=C(N/N=C/c1ccc2ncccc2c1)c1ccco1 | 0.9 | 4.2* | 4.6 | 12.6* | -1.9 | 8.0 | -4.0
Cc1cc(C)n2c(Nc3ccc4c(c3)OCCO4)c(-c3ccco3)nc2n1 | · | · | · | 0.3 | · | · | ·
C[C@H]1CN([C@@H](C)CO)C(=O)CCCn2cc(nn2)CO[C@@H]1CN(C)C(=O)c1ccc2ccn(C)c2c1 | -1.1 | 0.4 | 0.5 | · | · | -3.0 | ·
C#CCN(CC=C)C(=O)CCc1nnc(COc2ccccc2)o1 | -0.8 | 0.4 | 1.6 | 15.6* | -0.1 | 7.9 | 3.8
CCN(CC)c1ccc(NC(=O)c2cnccn2)cc1S(=O)(=O)Nc1ccc(OC)cc1 | -1.8 | -0.5 | -4.2 | 11.5* | -2.0 | -2.3 | 3.0
Cc1ccc(NS(=O)(=O)c2ccc(-n3cccn3)cc2)c(Cl)c1 | -1.4 | -1.3 | -1.2 | · | 0.0 | -0.8 | ·
O=c1[nH]cnc2scc(-c3ccc(-c4ccccc4)cc3)c12 | -0.8 | 2.6 | 2.5 | 0.8 | 0.8 | 7.9 | ·
COc1ccc(-c2nc(CCl)cs2)cc1 | 0.1 | 2.1 | 4.0 | 12.2* | -0.9 | 5.0 | 3.0
Cc1ccc(Cc2c(-c3ccc(F)cc3)nc3c(Cl)cc(C(F)(F)F)cn23)cc1 | -0.6 | -0.2 | 2.1 | · | · | 0.6 | ·
Cc1ccc(CN2CCN(Cc3cccn3-c3nccs3)CC2CCO)cc1 (configuration not stated) | -2.0 | -0.1 | -0.7 | 13.3* | -0.9 | 1.8 | -1.3
Cc1c(Cl)cccc1NC(=O)CCCn1nc([N+](=O)[O-])cc1C | -2.1 | 0.3 | -0.8 | 15.0* | 0.4 | -0.6 | -2.5
CC(C)[C@H](NC(=O)c1ccco1)C(=O)OCC(=O)N1CC(=O)Nc2ccccc21 | -1.8 | 0.5 | -0.4 | 14.0* | 1.1 | -0.4 | -0.6
COc1ccc(NC(=S)Nc2ccccc2C(F)(F)F)cc1 | -1.0 | -0.3 | -1.0 | 17.1* | 1.1 | -1.4 | 1.3
